Measured values published in PubChem BioAssay AID488969 (Vanderbilt High Throughput Screening Facility, 2010).
Whole data set: some 110,000 compounds, median “z-score” near -0.1, cut for the highest 2% near 2. For the sample, the highest values were picked, then their nearest neighbours and some compounds at random. Active and inactive are the calls of the source.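 The calls were made as follows: active = z-score in the third read window above 3 or below -3; inactive = the rest.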

Molecular target: Metabotropic glutamate receptor 8 (Rattus norvegicus) (UniProt P70579)
Assay: mGluR8 Gi/Go-coupled signaling modulation – cell-based, rat, thallium flux, HTS, primary screen (AID 488969)
Details: HEK293 rat mGluR8, GIRK (G protein-gated inwardly rectifying potassium channel) thallium flux, FluoZin2; at 10 µM; stronger effect = higher value; submaximal glutamate (EC20) added with thallium

Chain of Metabotropic glutamate receptor 8 (Rattus norvegicus) (P70579 whole entry, looked up): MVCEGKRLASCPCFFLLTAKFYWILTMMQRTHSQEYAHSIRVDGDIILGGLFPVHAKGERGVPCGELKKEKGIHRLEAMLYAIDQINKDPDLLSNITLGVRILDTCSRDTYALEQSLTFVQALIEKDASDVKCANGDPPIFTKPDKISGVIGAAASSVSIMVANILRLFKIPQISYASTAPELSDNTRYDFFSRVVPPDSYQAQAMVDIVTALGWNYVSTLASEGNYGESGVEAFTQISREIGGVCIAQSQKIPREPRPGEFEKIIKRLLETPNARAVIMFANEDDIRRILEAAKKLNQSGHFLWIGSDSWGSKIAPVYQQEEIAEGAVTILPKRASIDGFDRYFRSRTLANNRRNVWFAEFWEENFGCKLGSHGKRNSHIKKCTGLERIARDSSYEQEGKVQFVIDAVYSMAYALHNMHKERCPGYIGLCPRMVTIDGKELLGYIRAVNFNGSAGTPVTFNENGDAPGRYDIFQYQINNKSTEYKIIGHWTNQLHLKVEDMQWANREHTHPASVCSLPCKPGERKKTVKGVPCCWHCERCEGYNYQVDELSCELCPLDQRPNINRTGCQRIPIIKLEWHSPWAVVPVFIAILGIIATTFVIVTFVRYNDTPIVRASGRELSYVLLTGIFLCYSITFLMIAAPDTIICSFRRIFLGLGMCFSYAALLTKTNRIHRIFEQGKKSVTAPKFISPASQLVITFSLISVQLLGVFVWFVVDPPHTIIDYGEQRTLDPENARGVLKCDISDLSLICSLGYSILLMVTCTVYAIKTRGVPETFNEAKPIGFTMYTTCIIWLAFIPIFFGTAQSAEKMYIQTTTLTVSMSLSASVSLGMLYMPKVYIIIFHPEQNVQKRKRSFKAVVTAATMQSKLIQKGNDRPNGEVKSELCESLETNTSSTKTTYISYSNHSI

Compound | z-score
CN(C)c1ccc(C2N(c3ccc(Cl)cc3)C(=O)C3CCCN32)cc1 (centres undefined) | -0.129
Cc1cc(C)c2oc(-c3ccc(C)c(NC(=S)NC(=O)c4cccs4)c3)nc2c1 | 3.57 (active)
Cc1ccccc1C(=O)NNC(=O)C(=O)Nc1cccc(Cl)c1C | 6.02 (active)
COc1cccc(C(=O)Nc2nc(-c3ccccc3)c(-c3ccccc3)o2)c1 | 7.83 (active)
Cc1ccc(N2C(=O)c3n[nH]c(C)c3C2c2ccccn2)cc1 (centres undefined) | -0.326
O=C(CCS(=O)(=O)Cc1ccccc1)N1CCc2ccccc2C1 | -0.136
Oc1ccc(Br)cc1/C=N/n1cnc2ccccc21 | 2.45
CC(=O)Nc1ccc(Sc2ncccc2C(=O)Nc2cc(Cl)cc(Cl)c2)cn1 | 0.0331
Cc1nc(Nc2ccccc2)[nH]c(=O)c1CCC(C)C | 2.73
CN(C)S(=O)(=O)N(CC(=O)Nc1cccc(F)c1)c1ccccc1 | 0.587
CCn1c(-c2csc3ccccc23)n[nH]c1=S | -0.273
CNC(=S)N/N=C1\C(=O)c2cccc3cccc1c23 | 14.1 (active)
CCOC(=O)c1cc(CC)sc1NC(=O)c1cc(OC)c(OC)c(OC)c1 | 0.399
CCN(CC)C(=O)Cn1nc(C)c2ccccc2c1=O | -0.346
O=C(NCCc1ccc(Cl)cc1)Nc1cccc(Cl)c1 | 0.529
CC1CN(C(=O)C2CCCC2)C(C)CN1C(=O)C1CCCC1 (centres undefined) | 0.888
COc1ccc(C(=O)N2CCN(C3CCCCC3)CC2)c(OC)c1 | -0.579
O=C(NCCSc1c[nH]c2ccccc12)c1ccco1 | 3.57 (active)
Cc1ccc(C(=O)Nc2nnc(-c3ccco3)o2)cc1C | 0.973
Cc1cccc(-n2c(SCC(=O)Nc3ncc(Cl)cc3Cl)nc3ccccc32)c1 | -0.585
Fc1ccccc1/C=N/NC(=S)Nc1ccc(Cl)cc1Cl | 3.47 (active)
Nc1ccccc1NC(=O)c1ccccc1N | 0.194
COc1ccc(CNC(=O)COC(=O)[C@H](Cc2c[nH]c3ccccc23)NC(=O)c2cccs2)cc1 | 0.0349
O=C(COC(=O)c1ccc2c(c1)C(=O)N(c1cccc3ncccc13)C2=O)c1ccc(Cl)cc1 | -0.619
O=C(CSc1nc2cc(C(F)(F)F)ccc2n1Cc1ccccc1)NC1CCS(=O)(=O)C1 (centres undefined) | -0.137
COCCSc1ccccc1C(=O)Nc1ccncc1 | 0.236
COC(=O)c1ccc(OC(=O)c2ccccc2F)cc1 | 0.198

Compound | z-score
CCn1nnc(-c2ccccc2NC(=O)c2cc(OC)c(OC)c(OC)c2)n1 | -1.03
O=C(Nc1nnc(-c2ccc(Cl)cc2)o1)c1nc2ccccc2s1 | 4.07 (active)
O=C(NCC1CCCO1)C(c1cccs1)N(C(=O)Cn1nnc(-c2cccs2)n1)C1CCCC1 (centres undefined) | -0.378
Cc1cc(NC(c2ccc(Cl)cc2)c2ccc3cccnc3c2O)no1 (centres undefined) | 1.61
Cc1c(NC(=O)c2cnn3c(C(F)(F)F)cc(-c4ccco4)nc23)c(=O)n(-c2ccccc2)n1C | 0.95
S=c1[nH]cc(-c2ccccc2)n1-c1ccccc1Cl | 0.447
CNC(=S)N/N=C(\C)c1ccc(C(C)(C)C)cc1 | 2.03
CN(C)CCNC(=O)c1cc2c(=O)n(C)c3ccccc3c2n1C | 0.703
OCCn1c(SC2CCCCC2)nc2ccccc21 | 0.162
O=C1c2ccccc2C(=O)N1Nc1ccccc1 | 4.88 (active)
O=C(Nc1ccc2nc3ccccc3nc2c1)c1ccccc1 | -0.114
CCN(CCO)c1ncnc2c1sc1nc(CC(C)C)c3c(c12)CC(C)(C)OC3 | -0.758
Cc1ccccc1N1CCN(C(=O)CCN2C(=O)c3ccccc3C2=O)CC1 | -0.36
Cc1cc(C(=O)CSc2nc3ccccc3o2)c(C)n1CC1CCCO1 (centres undefined) | -0.415
CCOC(=O)c1ccc(CNCc2ccc(C)cc2)cc1 | 0.302
N#CCSc1nc2ccc(N3CCOCC3)cc2c(=O)n1CCc1ccccc1 | 4.95 (active)
CCOC(=O)c1c(NC(=O)CCN2C(=O)c3ccccc3C2=O)sc(C(=O)OC(C)C)c1C | -0.193
CCOc1cc(C2C(C#N)=C(N)Oc3n[nH]c(C)c32)ccc1OCCN1CCOCC1 (centres undefined) | -0.102
Cc1occc1-c1nnc(SCC(=O)NC(C)(C)C)n1C(C)c1ccccc1 (centres undefined) | 0.32
O=C(CN1CCCC1)Nc1ccc(Oc2ccc(NC(=O)CN3CCCC3)cc2)cc1 | 2.7
Cc1cc2cc(OCC(=O)O)ccc2n1C | 0.494
O=C1c2ccccc2CN1CCNS(=O)(=O)c1ccc(Cl)cc1 | -0.0894
O=C(NCCCn1ccnc1)Nc1ccc(Cl)cc1Cl | -0.326
CC1CCN(c2nc3ccccc3nc2N2CCC(C)CC2)CC1 | -0.169
COc1cccc2cc(C(=O)N3CCN(c4ncccn4)CC3)c(=O)oc12 | -0.344
CC(C)N=c1scc(-c2cccs2)n1/N=C/c1ccc(O)c(O)c1O | 4.07 (active)
Cc1cc(SCC(=O)c2cc(C)n(C)c2C)nc2ccccc12 | -0.0351

Compound | z-score
N/C(=N\c1nc2c(c(=O)[nH]1)CCC2)Nc1ccccc1 | 0.214
Cn1c(SCc2nnc(-c3ccc(F)cc3)o2)nnc1C1COc2ccccc2O1 (centres undefined) | -0.382
O=C(NC1CCCCC1)C(c1ccc2ncccc2c1)N(Cc1ccc2c(c1)OCO2)C(=O)c1cccs1 (centres undefined) | 0.00177
CC(C(=O)Nc1sc2c(c1C(=O)NCC1CCCO1)CCC2)N1C(=O)c2ccccc2C1=O (centres undefined) | -1
CN(C)c1ccc(/C=N\Nc2nc(-c3ccccc3)cc(=O)[nH]2)cc1 | -0.138
O=S(=O)(NCc1ccccc1)c1ccc(Cl)c(S(=O)(=O)NCc2ccccc2)c1 | 0.165
O=C1NC(=O)/C(=C\c2ccc(Sc3ccc(Cl)cc3)o2)N1 | -0.263
C=CCSc1nnc(NC(=O)c2cccc(S(=O)(=O)N(C)c3ccccc3)c2)s1 | 0.542
CCc1nnc(N/N=C/c2ccc(N3CCC(C)CC3)c([N+](=O)[O-])c2)n1N | -0.0832
S=c1[nH]nc(-c2cc(-c3ccco3)[nH]n2)n1-c1ccccc1 | -0.141
S=C(NCCc1ccccc1)Nc1ccc(Br)cc1 | 0.268
Nc1ncn(C23CC4CC(CC(C4)C2)C3)n1 | -0.106
CCC(=O)Nc1ccc(N2CCCCC2)cc1 | -0.169
N#CCSc1nc2ccc(N3CCCCC3)cc2c(=O)n1Cc1ccccc1 | 0.65
Cc1ccn2c(NC3CCCCC3)c(C(C)C)nc2c1 | 2.52
COc1cccc(NC(=S)N/N=C2\CC(C)(C)Oc3ccc(O)cc32)c1 | -0.0142
CCCN(/C=N/c1sc2c(c1C#N)CCCCC2)CCC | -0.155
NC(=S)N/N=C/c1ccccc1 | 0.103
CCOC(=O)c1sc2nc(CSc3nc4ccccc4n3CC)[nH]c(=O)c2c1C | 2.68
O=C(Nc1ccccc1)c1ccc(N2CCN(c3ccccc3)CC2)c(S(=O)(=O)N2CCOCC2)c1 | -0.142
COCC(C)n1c(C)cc(C(=O)CSc2ccc(NC(C)=O)cc2)c1C (centres undefined) | 0.445
FC(F)(F)c1cnc(NNC(=S)Nc2ccc(Cl)cc2)c(Cl)c1 | 6.35 (active)
CC1CCN(C(=S)NCCc2ccccc2)CC1 | -0.0312
CC(C)c1nnc(NC(=O)CCC(=O)NCc2ccc3c(c2)OCO3)s1 | 0.746
COc1ccc(-n2c(=O)[nH]cc(C(=O)Nc3ccc(NC(C)=O)cc3)c2=O)cc1 | 9.34 (active)
